The nature of test [1]: ATG_NFI_CIS: Attagene CIS-FACTORIAL HepG2 Assay for human Nuclear Factor I (NFI) (AID 2282989). To be noted: HepG2 cis-regulatory reporter, NFI response element transcription; actives raise or lower the signal. An outline of the steps:
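HepG2 cells transiently transfected with cis-element-driven multiplexed reporter transcription units, dosed for 24 h. Reporter mRNA quantified by RT-PCR, fluorescent labelling, HpaI digestion and capillary electrophoresis; bidirectional fit versus DMSO baseline.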

A short description of test [2]: ATG_NRF2_ARE_CIS: Attagene CIS-FACTORIAL HepG2 Assay for human Nuclear Factor Erythroid 2 Related Factor 2 (NFR2) response to Antioxidant Response Elements (ARE) (AID 2282992). To be noted: HepG2 Attagene ARE/NRF2 reporter, transcription factor activity; actives raise or lower the signal. Summed up:
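Endogenous transcription factor activity read out as reporter transcript levels (RT-PCR plus capillary electrophoresis, fluorescence) in transiently transfected HepG2 cells. Measured at 24 h after dosing; gain or loss of signal fitted versus DMSO.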

Test [3] in a line: ATG_Oct_MLP_CIS: Attagene CIS-FACTORIAL HepG2 Assay for human Octamer-Binding Transcription Factor (Oct) (AID 2282993). To be noted: HepG2 Attagene cis-factorial Oct reporter, mRNA; actives raise or lower the signal. Summed up:
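HepG2 cells transiently transfected with cis-promoter-driven multiplexed reporter transcription units, dosed for 24 h. Reporter mRNA quantified by RT-PCR, fluorescent labelling, HpaI digestion and capillary electrophoresis; bidirectional fits versus DMSO baseline.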

The nature of test [4]: BSK_3C_TissueFactor: BioMAP Diversity Plus: 3C Assay for Tissue Factor Biomarker Activity (AID 2282997). To be noted: BioMAP 3C HUVEC, tissue factor biomarker readout; actives raise or lower the signal. An outline of the steps: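 In this endothelial system, HUVEC are treated for 24 h and Tissue Factor is assessed by ELISA, normalised to DMSO.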
Test [5] is described as follows: BSK_3C_uPAR: BioMAP Diversity Plus: 3C Assay for Urokinase-type plasminogen activator receptor (uPAR) Biomarker Activity (AID 2282998). To be noted: BioMAP 3C HUVEC, uPAR biomarker ELISA; actives raise or lower the signal. Summed up: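 Human umbilical vein endothelial primary cells were exposed to test chemical for 24 h. Cell-surface uPAR was then quantified by ELISA, and responses were fitted bidirectionally against DMSO as negative control and baseline.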

The nature of test [6]: BSK_3C_VCAM1: BioMAP Diversity Plus: 3C Assay for Vascular cell adhesion molecule 1 (VCAM1) Biomarker Activity (AID 2282999). To be noted: BioMAP 3C HUVEC, VCAM1 ELISA, cytokine-stimulated; actives raise or lower the signal. Summed up: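 Activity fitted in both directions relative to DMSO, with ELISA measurement of the surface marker on primary HUVEC (3C) at 24 h post-treatment; parallel SRB staining (0.1% SRB, TCA-fixed, 560 nm) flagged overt cytotoxicity.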
(In general: An ELISA detects its analyte on a solid surface through an enzyme-linked reagent.)

The nature of test [7]: BSK_4H_Eotaxin3: BioMAP Diversity Plus: 4H Assay for Eotaxin 3 Biomarker Activity (AID 2283000).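 For outcome: CCL26 protein level quantified by ELISA in parallel with SRB cytotoxicity check.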 The settings on record: primary human endothelial cells (HUVEC); actives raise or lower the signal. An outline of the steps: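 ELISA quantitation of CCL26 (Eotaxin-3) protein from chemically dosed human vascular endothelial cells at 24 h; increases and decreases both scored relative to DMSO-treated baseline.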

For test [8], the target named is human Peroxisome Proliferator-activated Receptor alpha (PPARa), PPARA (gene 5465) (UniProt Q07869). Nature of the test: ATG_PPARa_TRANS: Attagene TRANS-FACTORIAL HepG2 Assay for human Peroxisome Proliferator-activated Receptor alpha (PPARa) (AID 2283001; active = hit-call score of the fitted dose curve at least 0.9, where 1 is the maximum). Summed up:
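Reporter transcripts quantified by RT-PCR plus capillary electrophoresis after 24 h treatment, fitted upward relative to DMSO. Cells: human HepG2 transiently carrying multiple GAL4-UAS reporter units driven by NR-Gal4 chimeras.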

Read-out in test [9]: Intercellular Adhesion Molecule 1 (ICAM1), ICAM1 (gene 3383)
Nature of the test: BSK_3C_ICAM1: BioMAP Diversity Plus: 3C Assay for Intercellular Adhesion Molecule 1 (ICAM1) Biomarker Activity (AID 2283003). The settings on record: primary human endothelial cells (HUVEC); actives raise or lower the signal. Summed up: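 ELISA readout of ICAM1 in human umbilical vein endothelial cells in the 3C system, taken 24 h post-dose. Gain or loss of signal versus DMSO was fitted in both directions, with SRB total-protein staining run in parallel.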

Test [10] concerns the target human Retinoic Acid Receptor beta (RARb), RARB (gene 5915) (UniProt P10826). As to the kind of experiment: ATG_RARb_TRANS: Attagene TRANS-FACTORIAL HepG2 Assay for human Retinoic Acid Receptor beta (AID 2283004; active = hit-call score of the fitted dose curve at least 0.9, where 1 is the maximum). Summed up: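 Fluorescent capillary-electrophoresis detection of GAL4-UAS reporter mRNA defines the endpoint, with induction over DMSO-treated wells scored as activity. Transiently transfected human hepatoma HepG2 cells expressing exogenous NR–Gal4 proteins are exposed to test chemicals for 24 h.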

Test [11] addresses Retinoic acid receptor alpha (Homo sapiens) (UniProt P10276). As to the kind of experiment: ATG_RARa_TRANS: Attagene TRANS-FACTORIAL HepG2 Assay for human Retinoic Acid Receptor alpha (RARa) (AID 2283005; active = hit-call score of the fitted dose curve at least 0.9, where 1 is the maximum). Summed up:
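Reporter transcripts, measured by RT-PCR with fluorescent labeling and capillary electrophoresis after 24 h dosing, reflect activity of an exogenous human RARa–GAL4 fusion in transiently transfected HepG2. Fitted for increase relative to DMSO.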

Test [12] is described as follows: BSK_3C_Proliferation: Cell Proliferation Assessment in the BioMAP Diversity Plus: 3C Assay (AID 2283006).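 Note: potency may reflect either rise or fall in cell number versus DMSO.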 The settings on record: primary human endothelial cells (HUVEC). Summed up:
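Proliferation as total protein: sulforhodamine B (0.1%) stain of TCA-fixed subconfluent human umbilical vein endothelial cells, absorbance 560 nm, 48 h after dosing. Activity fitted in both directions against DMSO baseline.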

The target in test [13] is Peroxisome proliferator-activated receptor gamma (Homo sapiens) (UniProt P37231). Nature of the test: ATG_PPARg_TRANS: Attagene TRANS-FACTORIAL HepG2 Assay for human Peroxisome Proliferator-activated Receptor-gamma (PPARg) (AID 2283007; active = hit-call score of the fitted dose curve at least 0.9, where 1 is the maximum). An outline of the steps: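 Human hepatoma HepG2, transient MRTU transfection, 24 h treatment. mRNA reporter signal by RT-PCR plus capillary electrophoresis, fluorescence detection; fitted for increase over DMSO negative control.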

The target of test [14] is Nuclear receptor subfamily 1 group I member 2 (Homo sapiens) (UniProt O75469). Nature of the test: ATG_PXR_TRANS: Attagene TRANS-FACTORIAL HepG2 Assay for human Pregnane X Receptor (PXR) (AID 2283008; active = hit-call score of the fitted dose curve at least 0.9, where 1 is the maximum). An outline of the steps: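 Transactivation by exogenous PXR–GAL4 fusion measured as reporter transcript induction after 24 h compound treatment of transfected human HepG2 cells. Read-out via RT-PCR and capillary electrophoresis of labelled fragments, fitted upward relative to DMSO.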

For test [15], the target named is human Retinoic Acid Receptor gamma (RARg), RARG (gene 5916) (UniProt P13631). As to the kind of experiment: ATG_RARg_TRANS: Attagene TRANS-FACTORIAL HepG2 Assay for human Retinoic Acid Receptor gamma (RARg) (AID 2283009; active = hit-call score of the fitted dose curve at least 0.9, where 1 is the maximum). An outline of the steps: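 Transactivation of exogenous RARg-Gal4 fusion measured as reporter transcript induction after 24 h in transfected HepG2 cells. RNA reverse-transcribed, amplified, fluorescently labeled and resolved by capillary electrophoresis; increase relative to DMSO.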

In test [16] the target is human RAR-related Orphan Receptor beta (RORb), RORB (gene 6096) (UniProt Q92753). As to the kind of experiment: ATG_RORb_TRANS: Attagene TRANS-FACTORIAL HepG2 Assay for human RAR-related Orphan Receptor beta (RORb) (AID 2283010; active = hit-call score of the fitted dose curve at least 0.9, where 1 is the maximum). Summed up:
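Read-out is reporter mRNA induction, quantified by RT-PCR with fluorescent capillary electrophoresis, 24 h post-dose in transiently transfected HepG2 expressing exogenous NR-Gal4 chimera. Activity fitted upward versus DMSO.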

For test [17], the target named is Cellular tumor antigen p53 (Homo sapiens) (UniProt P04637). As to the kind of experiment: ATG_p53_CIS: Attagene CIS-FACTORIAL HepG2 Assay for human p53 Transcription Factor (AID 2282994). The settings on record: HepG2 p53 cis-element reporter, Attagene mRNA; actives raise or lower the signal. An outline of the steps: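 Endogenous p53 activity read in transiently transfected HepG2 from a cis-element-driven reporter transcript after 24 h exposure. RNA reverse-transcribed, PCR-amplified, fluorescently labelled and sized by capillary electrophoresis; gain or loss fitted against DMSO baseline.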

Test [18] addresses human Peroxisome Proliferator-activated Receptor delta (PPARd), PPARD (gene 5467) (UniProt Q03181). As to the kind of experiment: ATG_PPARd_TRANS: Attagene TRANS-FACTORIAL HepG2 Assay for human Peroxisome Proliferator-activated Receptor delta (PPARd) (AID 2283002; active = hit-call score of the fitted dose curve at least 0.9, where 1 is the maximum). Summed up:
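Transient HepG2 transfection (multiple GAL4-UAS RTUs, chimeric receptor-Gal4); 24 h dosing; total RNA → oligo(dT) RT → PCR → 6-FAM primer extension → HpaI cut → CE. Positive direction vs DMSO.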

The nature of test [19]: ATG_NF_kB_CIS: Attagene CIS-FACTORIAL HepG2 Assay for human Nuclear Factor Kappa B (NF-kB) (AID 2282991). The settings on record: HepG2 Attagene cis-factorial NF-kB reporter mRNA; actives raise or lower the signal. An outline of the steps: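 Multiplexed cis-reporter assay in transiently transfected HepG2. 24 h treatment; RNA isolated, RT-PCR, labelled fragments resolved by CE. DMSO baseline.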

Results filed as inconclusive are left out. The source made the active and inactive calls. Rule for the calls, unless noted: active = hit-call score of the fitted dose curve at least 0.9, where 1 is the maximum; inactive = score below 0.9.

Sequence of human Retinoic Acid Receptor gamma (RARg), RARG (gene 5916) (P13631 whole entry, looked up, the tested form may be a part): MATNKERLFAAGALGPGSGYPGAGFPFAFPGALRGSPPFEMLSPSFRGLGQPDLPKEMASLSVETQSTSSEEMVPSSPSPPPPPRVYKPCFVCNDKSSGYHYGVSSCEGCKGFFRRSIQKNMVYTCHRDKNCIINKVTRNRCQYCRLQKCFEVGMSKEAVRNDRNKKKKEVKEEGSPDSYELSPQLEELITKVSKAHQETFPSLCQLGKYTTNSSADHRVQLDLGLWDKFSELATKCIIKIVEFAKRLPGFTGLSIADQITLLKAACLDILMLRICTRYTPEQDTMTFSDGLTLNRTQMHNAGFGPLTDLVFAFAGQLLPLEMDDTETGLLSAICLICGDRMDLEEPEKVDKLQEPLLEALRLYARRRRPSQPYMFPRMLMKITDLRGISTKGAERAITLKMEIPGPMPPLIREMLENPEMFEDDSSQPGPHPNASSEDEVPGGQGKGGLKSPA
Sequence of human Retinoic Acid Receptor beta (RARb), RARB (gene 5915) (P10826 whole entry, looked up, the tested form may be a part): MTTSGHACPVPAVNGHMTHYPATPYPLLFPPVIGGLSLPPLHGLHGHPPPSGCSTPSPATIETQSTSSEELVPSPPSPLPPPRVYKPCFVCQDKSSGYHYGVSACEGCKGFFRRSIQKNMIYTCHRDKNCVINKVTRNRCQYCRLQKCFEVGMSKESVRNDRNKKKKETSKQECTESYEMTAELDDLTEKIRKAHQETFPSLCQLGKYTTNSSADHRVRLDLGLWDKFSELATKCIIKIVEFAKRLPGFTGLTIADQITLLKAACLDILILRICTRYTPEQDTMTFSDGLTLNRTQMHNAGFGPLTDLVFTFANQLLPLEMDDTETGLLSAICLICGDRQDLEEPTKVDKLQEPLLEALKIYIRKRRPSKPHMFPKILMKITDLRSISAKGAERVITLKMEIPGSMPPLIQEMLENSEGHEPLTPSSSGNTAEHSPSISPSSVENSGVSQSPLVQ
Sequence of human Peroxisome Proliferator-activated Receptor alpha (PPARa), PPARA (gene 5465) (Q07869 whole entry, looked up, the tested form may be a part): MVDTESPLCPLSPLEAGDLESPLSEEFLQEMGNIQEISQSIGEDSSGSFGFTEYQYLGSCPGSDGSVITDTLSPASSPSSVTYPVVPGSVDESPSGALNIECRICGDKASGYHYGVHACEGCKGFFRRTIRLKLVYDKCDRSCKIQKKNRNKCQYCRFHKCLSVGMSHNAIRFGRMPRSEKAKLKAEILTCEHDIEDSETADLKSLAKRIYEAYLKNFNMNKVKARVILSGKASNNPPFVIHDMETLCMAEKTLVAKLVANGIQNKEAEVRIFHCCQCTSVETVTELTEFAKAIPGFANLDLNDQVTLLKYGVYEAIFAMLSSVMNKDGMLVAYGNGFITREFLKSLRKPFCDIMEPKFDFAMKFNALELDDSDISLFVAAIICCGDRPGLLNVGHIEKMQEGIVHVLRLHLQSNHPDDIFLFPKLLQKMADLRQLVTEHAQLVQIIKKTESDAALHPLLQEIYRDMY
Sequence of human RAR-related Orphan Receptor beta (RORb), RORB (gene 6096) (Q92753 whole entry, looked up, the tested form may be a part): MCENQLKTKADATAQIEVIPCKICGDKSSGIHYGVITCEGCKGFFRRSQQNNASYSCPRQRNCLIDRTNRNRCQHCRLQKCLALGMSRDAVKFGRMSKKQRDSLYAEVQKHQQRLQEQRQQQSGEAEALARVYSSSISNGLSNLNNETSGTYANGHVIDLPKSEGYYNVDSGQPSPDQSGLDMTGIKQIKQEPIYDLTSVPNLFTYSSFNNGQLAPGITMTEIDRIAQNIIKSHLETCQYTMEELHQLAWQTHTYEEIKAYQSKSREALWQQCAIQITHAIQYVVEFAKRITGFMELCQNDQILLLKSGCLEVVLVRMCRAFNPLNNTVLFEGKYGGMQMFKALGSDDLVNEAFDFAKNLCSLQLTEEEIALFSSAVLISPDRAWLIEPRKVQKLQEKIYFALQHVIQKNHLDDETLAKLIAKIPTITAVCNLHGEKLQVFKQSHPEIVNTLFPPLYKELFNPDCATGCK
Sequence of Nuclear receptor subfamily 1 group I member 2 (Homo sapiens) (O75469 whole entry, looked up, the tested form may be a part): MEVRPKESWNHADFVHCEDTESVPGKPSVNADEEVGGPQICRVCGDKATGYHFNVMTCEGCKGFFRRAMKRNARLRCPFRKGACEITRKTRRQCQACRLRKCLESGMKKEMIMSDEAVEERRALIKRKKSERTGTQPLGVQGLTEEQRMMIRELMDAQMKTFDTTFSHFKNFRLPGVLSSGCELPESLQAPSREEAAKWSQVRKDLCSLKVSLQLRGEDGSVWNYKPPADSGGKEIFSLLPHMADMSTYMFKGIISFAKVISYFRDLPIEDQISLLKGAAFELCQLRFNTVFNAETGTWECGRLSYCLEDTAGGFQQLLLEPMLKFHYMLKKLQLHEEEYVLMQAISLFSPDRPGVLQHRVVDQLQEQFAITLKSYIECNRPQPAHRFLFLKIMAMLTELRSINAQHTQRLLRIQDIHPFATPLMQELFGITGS
Sequence of Cellular tumor antigen p53 (Homo sapiens) (P04637 whole entry, looked up): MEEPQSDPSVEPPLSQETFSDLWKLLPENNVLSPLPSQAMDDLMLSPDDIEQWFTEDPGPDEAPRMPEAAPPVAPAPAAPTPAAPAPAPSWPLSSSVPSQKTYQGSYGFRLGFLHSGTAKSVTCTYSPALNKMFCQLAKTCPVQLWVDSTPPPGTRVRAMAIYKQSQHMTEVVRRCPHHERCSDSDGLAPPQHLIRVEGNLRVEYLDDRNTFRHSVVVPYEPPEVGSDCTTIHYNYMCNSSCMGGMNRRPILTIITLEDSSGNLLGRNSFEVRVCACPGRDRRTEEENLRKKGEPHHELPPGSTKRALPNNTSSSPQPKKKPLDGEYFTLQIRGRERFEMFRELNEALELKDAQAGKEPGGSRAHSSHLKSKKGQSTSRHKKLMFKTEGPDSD
Sequence of Retinoic acid receptor alpha (Homo sapiens) (P10276 whole entry, looked up, the tested form may be a part): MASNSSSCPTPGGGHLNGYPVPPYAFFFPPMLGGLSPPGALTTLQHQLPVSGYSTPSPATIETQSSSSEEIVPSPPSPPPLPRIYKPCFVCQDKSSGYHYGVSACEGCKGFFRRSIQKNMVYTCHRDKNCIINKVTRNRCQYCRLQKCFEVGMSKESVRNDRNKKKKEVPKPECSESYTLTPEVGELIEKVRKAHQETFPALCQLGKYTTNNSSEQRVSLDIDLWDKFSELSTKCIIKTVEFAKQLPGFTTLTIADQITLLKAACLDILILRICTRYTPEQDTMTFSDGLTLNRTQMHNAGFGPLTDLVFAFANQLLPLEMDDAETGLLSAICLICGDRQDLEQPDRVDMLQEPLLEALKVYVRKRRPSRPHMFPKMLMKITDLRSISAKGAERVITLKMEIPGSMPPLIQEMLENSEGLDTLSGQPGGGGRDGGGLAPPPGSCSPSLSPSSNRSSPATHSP
Sequence of Peroxisome proliferator-activated receptor gamma (Homo sapiens) (P37231 whole entry, looked up): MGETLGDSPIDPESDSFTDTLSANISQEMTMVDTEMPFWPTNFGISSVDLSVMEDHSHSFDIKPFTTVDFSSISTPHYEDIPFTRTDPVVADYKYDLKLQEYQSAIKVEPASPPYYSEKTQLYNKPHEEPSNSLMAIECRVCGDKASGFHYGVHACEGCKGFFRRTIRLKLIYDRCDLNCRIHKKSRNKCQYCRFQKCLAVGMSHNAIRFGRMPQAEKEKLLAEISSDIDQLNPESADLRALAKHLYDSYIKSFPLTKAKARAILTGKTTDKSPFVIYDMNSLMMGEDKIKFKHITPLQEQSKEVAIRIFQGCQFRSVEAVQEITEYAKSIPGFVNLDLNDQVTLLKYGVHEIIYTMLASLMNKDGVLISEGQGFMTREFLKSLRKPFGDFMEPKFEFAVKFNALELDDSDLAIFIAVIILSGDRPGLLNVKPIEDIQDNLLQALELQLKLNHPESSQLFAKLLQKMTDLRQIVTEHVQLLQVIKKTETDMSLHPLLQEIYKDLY
Sequence of human Peroxisome Proliferator-activated Receptor delta (PPARd), PPARD (gene 5467) (Q03181 whole entry, looked up, the tested form may be a part): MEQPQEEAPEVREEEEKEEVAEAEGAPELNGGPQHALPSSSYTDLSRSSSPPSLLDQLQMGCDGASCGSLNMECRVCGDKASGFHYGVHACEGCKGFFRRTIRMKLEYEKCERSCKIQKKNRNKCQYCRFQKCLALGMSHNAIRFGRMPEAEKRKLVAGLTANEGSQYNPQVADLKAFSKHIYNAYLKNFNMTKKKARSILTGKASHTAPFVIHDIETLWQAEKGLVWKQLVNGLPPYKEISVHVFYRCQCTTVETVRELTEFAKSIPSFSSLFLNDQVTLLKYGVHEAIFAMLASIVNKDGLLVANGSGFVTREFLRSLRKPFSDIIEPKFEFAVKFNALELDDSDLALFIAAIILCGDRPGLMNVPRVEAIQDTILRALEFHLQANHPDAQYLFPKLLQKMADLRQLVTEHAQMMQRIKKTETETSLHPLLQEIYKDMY

As a reminder, the AC50 is the midpoint of the concentration-response curve, whichever way the signal moves. Regarding `CCC(C)Nc1c([N+](=O)[O-])cc(C(C)(C)C)cc1[N+](=O)[O-]` (configuration not stated), the outcome in test [1], in test [4], in test [7], in test [8], in [9] and in [10] was inactive. Also, the result in test [11], in test [15] and in [16] was inactive. Also, the AC50 in test [2] was 8.79 µM (active); in test [3], 15.1 µM (active); in test [5], 17.8 µM (active); in test [6], 24.8 µM (active); in test [12] it was 34.6 µM (active); in test [13] it was 36.8 µM (active). Also, the concentration at half-maximal activity (AC50) in test [14] was 8.2 µM (active).
As for `CC1(c2ccc(Oc3ccccc3)cc2)OC(=O)N(Nc2ccccc2)C1=O` (configuration not stated), the outcome in [1], in test [17], in test [8], in test [18], in test [9] and in test [10] was inactive. The molecule was classed as inactive in test [11], in test [14] and in test [15]. Moreover, the AC50 in test [2] is 1.61 µM (active); in test [3], 2.01 µM (active); in test [4] it was 29.5 µM (active); in test [5], 25.9 µM (active); in test [6], 33 µM (active); in test [7] it was 16.5 µM (active). Further, the AC50 in test [12] is 14 µM (active).
Consider `CCC(C)(C)C(=O)OC1=C(c2ccc(Cl)cc2Cl)C(=O)OC12CCCCC2`, for which the molecule was classed as inactive in test [1], in test [19], in test [3], in test [17], in test [8] and in [10]. Besides, the call in test [15] and in test [16] was inactive. The AC50 in test [2] is 1.27 µM (active); in test [4], 13.4 µM (active); in test [5], 33.9 µM (active); in test [6], 24.7 µM (active); in test [7], 32.3 µM (active); in test [9], 32.6 µM (active). Besides, in test [12], the AC50 was 29.2 µM (active).

These data come from PubChem BioAssay (EPA / NIEHS).
